# Test results: PubChem BioAssay AID624304 (Sanford-Burnham Center for Chemical Genomics, 2012)
# About 1,800 (0.5%) of roughly 360,000 compounds were called active. The entries come from a sample that favours actives as a whole. A number with no mark means an inactive call.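 Rule for the calls: active = interference check ratio from 0.5 to 1.5 plus GFP to RFP signal ratio inhibition reaching or exceeding a fixed threshold (cut at about 30% in these data, passing the limit was not always enough); inactive = the rest.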
# Assay: gst-4 reporter inhibition in live C. elegans – whole organism, uHTS, GFP/RFP fluorescence ratio, strain VP596, SKN-1 inhibitor project, primary screen (AID 624304)
# Details: C. elegans VP596 Pgst-4::GFP/RFP ratio, acrylamide-induced, 24 h; at 21.8 µM; hits give high values
row,SMILES,inhibition
1,O=C(C1CCN(S(=O)(=O)c2cnc[nH]2)CC1)N1CCN(Cc2ccc3c(c2)OCO3)CC1,17.4%
2,COc1cccc(CNc2nc(NCc3cccs3)nc3ccsc23)c1,6.96%
3,Fc1ccc(-c2ccc(CNCc3ccccn3)o2)cc1Cl,-1.67%
4,C=C(C)c1cccc(C(C)(C)NC(=O)N2CCN(c3ncccn3)CC2)c1,36.7% (active)
5,Cc1nn(CC#N)c(=O)n1N(C)c1ncc(C(F)(F)F)cc1Cl,-3.68%
6,O=C(OCC(=O)N1CCCC1=O)c1cc(S(=O)(=O)N2CCOCC2)ccc1Cl,6.4%
7,Oc1ccc(N=Nc2nccs2)c(O)c1,40.3% (active)
8,Cc1cc2c(=O)n(CC(=O)NCC(=O)Nc3ccc(C(C)C)cc3)cnc2s1,-0.0427%
9,CC(C)c1ccc(NC(=O)COC(=O)c2ccc(CN3CCCC3=O)cc2)cc1,-1.54%
10,O=C(CCCNS(=O)(=O)c1cccc2nsnc12)NCCN1CCN(c2ccccc2F)CC1,-3.19%
11,CN(C)/C=N/c1cc(=O)n(C)c(=O)n1CC1CC1,8.63%
12,Cc1ccc(C)c(S(=O)(=O)N2CC(=O)Nc3ccccc32)c1,-15.3%
13,Cc1cc2c(cc1S(=O)(=O)NCc1ccc(Cl)cc1)OCC(=O)N2,-19.4%
14,CCN(CC)P(=O)(/C(Cl)=C\Nc1c(C)n(C)n(-c2ccccc2)c1=O)N(CC)CC,38.6% (active)
15,CCC(C)(C)c1ccc(OCC(=O)N(C)C)c(C(C)(C)CC)c1,2.98%
16,CC1Cc2ccccc2N1C(=O)CSc1nnc(C2CC2)n1C (stereo not drawn),8.36%
17,CCC(=O)Nc1c(C)n[nH]c1C,-5.42%
18,CC1(C(=O)NS(=O)(=O)c2cccs2)CCN1C(=O)Cc1ccc(-c2ccccc2)cc1 (stereo not drawn),35.1% (active)
19,COc1ccccc1N1CCN(CC(=O)Nc2ccnn2C2CCCC2)CC1,-9.67%
20,COc1ccc(-n2nc(C(=O)Nc3cc(OC)c(OC)c(OC)c3)c3ccccc3c2=O)c(OC)c1,6.93%
21,C=CCNc1nc(Nc2ccc(Cl)cc2)nc(OC)n1,13.7%
22,CC(Oc1ccc(Cl)cc1Cl)C(=O)/C=C/N(C)C (stereo not drawn),-7.74%

row,SMILES,inhibition
1,Cn1c(=NC(=O)c2ccco2)sc2cccc(F)c21,7.91%
2,C=CCC1(C(=O)N(C)Cc2ccccc2)CCN(C(=O)OC(C)(C)C)CC1,4.4%
3,Cc1cc(OCc2cc(C(=O)NCc3cc(C(C)C)no3)no2)cc(C)c1Cl,1.98%
4,COc1ccc(C2C3=C(OC(C)=O)c4ccccc4C3=Nc3c2c(=O)n(C)c(=O)n3C)cc1 (stereo not drawn),2.4%
5,O=C(/C=C/c1ccco1)Nc1ccc(Oc2ccccc2)cc1,48.8% (active)
6,CC1CCN(c2ccc([N+](=O)[O-])c(SCCO)c2)CC1,13.8%
7,CCOC(=O)[C@]12CCCC=C1N(CCC1=CCCCC1)C(=O)[C@H](CC(=O)N1CCOCC1)C2,6.43%
8,COc1ccccc1NC(=O)CCN1CCN(c2ccc(Cl)cc2)CC1,8.41%
9,Cc1ccc(C)c(NC(=O)COC(=O)c2nn(C)c(=O)c3ccccc23)c1,0.693%
10,CC(=O)c1c(C)n([O-])c2ccccc2[n+]1=O,36.9% (active)
11,CCOC(=O)C1CN(S(=O)(=O)c2ccc(F)cc2)C1,-3.48%
12,COc1ccc(C(O)c2nc(-c3ccc(OC)nc3)cs2)cc1 (stereo not drawn),-3.44%
13,COc1ccc(C(=O)NC(=S)Nc2ccccc2N2CCN(S(C)(=O)=O)CC2)cc1OC,41% (active)
14,CCOC(=O)c1cc(C)nc(S(C)(=O)=O)c1C#N,13.5%
15,Cc1nc2nc(C)c(CCC(=O)N3CCN(c4ccccc4)CC3)c(C)n2n1,35.7% (active)
16,O=C(O)c1cccc2c1C(=O)N(C1CCCC1)C2,-4.43%
17,COc1ccc(NC(=O)C2Cc3c(-c4cccc(NC(C)=O)c4)ccnc3O2)cc1OC (stereo not drawn),7.14%
18,COc1ccnc2c1c(=O)n(Cc1cccc(F)c1)c(=O)n2C,13.9%
19,COC(=O)c1[nH]c2ccc(Br)cc2c1NC(=O)Oc1ccccc1,6.84%
20,NS(=O)(=O)c1ccccc1NC(=O)c1c(O)c2ccccc2[nH]c1=O,5.41%
21,CCCCC1=CC2=CC(=O)C(C)(OC(=O)CC)C(=O)C2=CN1CCCOC(C)C (stereo not drawn),19.4%
